# Measured values reported in PubChem BioAssay (NCATS).
# Inconclusive results are not listed. Active and inactive are the calls of the source. Unless noted, the rule behind the calls is not given here.
# How the values were obtained:
# [1] = Immunotoxin (SS1P) sensitization/mitigation study. Vehicle arm (DMEM) (AID 1159513); note: potency is the fitted concentration of half-maximal effect
# [2] = High-throughput drug toxicity screening in the BPDCN cell line Gen2.2 (AID 1224824); conditions: Gen2.2 BPDCN cells; at 45.8 µM (top of the series);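 note: cells exposed to compounds for 48 h before reading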
# Method in brief: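 CellTiter-Glo luminescence read after 48 h compound exposure at 37 C defines viability; percent activity set with DMSO as 100% and bortezomib (9.2 uM final) as 0%. 500 exponentially growing cells per well, RPMI plus 10% FBS.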
# [3] = High-throughput drug toxicity screening in the BPDCN cell line Cal-1 (AID 1224825); conditions: Cal-1 BPDCN cell viability, qHTS; at 45.8 µM (top of the series)
# Method in brief: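 Percent activity derived from CellTiter-Glo luminescence, scaling DMSO to 100% and 9.2 uM final bortezomib to 0%. BPDCN Cal-1 cells (500/well, RPMI plus 10% FBS) incubated with compounds 48 hours at 37C before reading.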
# [4] = qHTS assay for measurement of the activity of small molecule inhibitors on Zika virus induced Caspase-3 activity in human iPSC derived neural progenitor cells (hNPCs) (AID 1224857; active = well fitted inhibition curve with a large enough effect; note: nearly all actives have a fitted effect of over 65% in size; note: potency is the fitted concentration of half-maximal effect)
# Method in brief: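 Cells were plated at 350 per well and grown 16 to 20 hours. Compound pretreatment lasted one hour, after which ZIKV (2 FFU/cell) was added for 6 hours. Percent inhibition was normalized between uninfected and infected controls.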
# [5] = qHTS assay for measurement of the activity of small molecule inhibitors on Zika virus induced Caspase-3 activity in human astrocytoma cells (AID 1224859; active = well fitted inhibition curve with a large enough effect; note: potency is the fitted concentration of half-maximal effect)
# Method in brief: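 Percent inhibition of virus-induced caspase-3/7 signal is calculated against uninfected and ZIKV-infected control cells. Cells are SNB-19, infected at 2 FFU/cell for 6 h after 1 h compound exposure.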
# [6] = qHTS Screen of the MIPE 4.0 Collection Against Ewings Sarcoma (RDES) (AID 1259252; active = well fitted inhibition curve with a large enough effect; note: nearly all actives have a fitted effect of over 35% in size; note: potency is the fitted concentration of half-maximal effect)
# Method in brief: (§1)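 Cells plated in serum-containing RPMI (5% FBS) and treated with compound dilutions for 48 h. Readout luminescent viability; normalization relied on vehicle (no inhibition) and media-only columns (full inhibition).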
# [7] = qHTS Screen of the MIPE 4.0 Collection Against Ewings Sarcoma (TC71) (AID 1259253; active = well fitted inhibition curve with a large enough effect; note: nearly all actives have a fitted effect of over 40% in size; note: potency is the fitted concentration of half-maximal effect)
# Method in brief: as §1
# [8] = qHTS Screen of the MIPE 4.0 Collection Against Ewings Sarcoma (EW8) (AID 1259255; active = well fitted inhibition curve with a large enough effect; note: nearly all actives have a fitted effect of over 35% in size; note: potency is the fitted concentration of half-maximal effect;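 for viability: 100% = DMSO-treated cells and 0% = medium-only wells without cells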)
# Method in brief: as §1
structure (smiles),measurement,setting,value
O=C1CCCC2=C1C(c1[nH]ncc1Cl)N=C(Nc1nc3ccccc3o1)N2 (stereo not drawn),Potency,[1],inactive
CN(C)NC(=O)CCC(=O)O,"cell viability, % of control (lower = more cytotoxic)",[2],121%
same,viability (% of control),[3],96.3%
same,Potency,[4],inactive
same,Potency,[5],inactive
Cc1c(C(=O)Nc2cccc(C(F)(F)F)c2)cc(-c2ccccc2)n1CCCN1CCOCC1,Potency,[1],23.5 µM (active)
same,"cell viability, % of control (lower = more cytotoxic)",[2],52.7%
same,viability (% of control),[3],37.9%
same,Potency,[4],inactive
same,Potency,[5],inactive
same,Potency,[6],13.2 µM (active)
same,Potency,[7],6.62 µM (active)
same,Potency,[8],16.6 µM (active)
COc1ccc(C(=O)c2c(C)n(CCN3CCOCC3)c3cc(I)ccc23)cc1,"cell viability, % of control (lower = more cytotoxic)",[2],4.27%
same,viability (% of control),[3],5.23%
same,Potency,[4],inactive
same,Potency,[5],inactive
O=C(O)c1ccc(O)c2ncc(N3CCOCC3)cc12,Potency,[1],inactive
COCCn1c2c([n+](Cc3cnccn3)c1C)C(=O)c1ccccc1C2=O,Potency,[1],0.0037 µM (active)
CN(NC(=O)CC(=O)NN(C)C(=S)c1ccccc1)C(=S)c1ccccc1,Potency,[1],inactive
C[C@@H]1CC[C@H]2[C@@H](C)C(=O)O[C@@H]3O[C@@]4(C)CC[C@H]1[C@]32OO4,"cell viability, % of control (lower = more cytotoxic)",[2],95.1%
same,viability (% of control),[3],98.1%
same,Potency,[4],inactive
same,Potency,[5],inactive
same,Potency,[6],18.7 µM (active)
NC(=O)c1ccc(N(C(N)=O)c2c(F)cccc2F)nc1-c1ccc(F)cc1F,Potency,[1],inactive
O=C(N[C@H]1CN2CCC1CC2)c1ccc(Cl)cc1,"cell viability, % of control (lower = more cytotoxic)",[2],126%
same,viability (% of control),[3],106%
same,Potency,[4],inactive
same,Potency,[5],inactive
same,Potency,[6],8.33 µM (active)
CC(=CCCC1=CCC(C2=CC(=O)OC2O)OC1O)CCC1=C(C)CCCC1(C)C (stereo not drawn),"cell viability, % of control (lower = more cytotoxic)",[2],124%
same,viability (% of control),[3],103%
same,Potency,[4],inactive
same,Potency,[5],inactive
O=C1C=CC[C@@H]2[C@H]3CCCN4CCC[C@@H](CN12)[C@@H]34,"cell viability, % of control (lower = more cytotoxic)",[2],126%
same,viability (% of control),[3],120%
same,Potency,[4],4.69 µM (active)
same,Potency,[5],3.32 µM (active)
N=c1c2c(-c3ccccc3)c(-c3ccccc3)n(Cc3ccccc3)c2ncn1C1CCC(O)CC1 (stereo not drawn),"cell viability, % of control (lower = more cytotoxic)",[2],130%
same,viability (% of control),[3],11.7%
same,Potency,[4],inactive
same,Potency,[5],inactive
same,Potency,[6],1.18 µM (active)
N#Cc1c(O)c2c(-c3ccc(-c4ccccc4O)cc3)csc2[nH]c1=O,Potency,[1],inactive
CCOc1ccc(Cc2cc([C@@H]3O[C@H](CO)[C@@H](O)[C@H](O)[C@@H]3O)ccc2Cl)cc1,Potency,[1],inactive
COc1cc(N2CCC(N3CCN(C)CC3)CC2)ccc1Nc1ncc(Cl)c(Nc2ccccc2S(=O)(=O)C(C)C)n1,Potency,[1],5.26 µM (active)
CC(C)=CCCC(C)=CCCC(C)=CCSc1ccccc1C(=O)O,Potency,[1],inactive
COC1=C[C@@H]2[C@@H]3Cc4ccc(OC)c(O)c4[C@]2(CCN3C)CC1=O,"cell viability, % of control (lower = more cytotoxic)",[2],69.4%
same,viability (% of control),[3],12.3%
same,Potency,[4],inactive
same,Potency,[5],inactive
COc1ccc(-c2c(-c3ccc(O)cc3O)n[nH]c2C)cc1,Potency,[1],16.6 µM (active)
Cc1cc(-c2nnc3n2CCCCC3)c(C)n1-c1ccc(F)cc1,Potency,[1],0.332 µM (active)
CC(=O)NCCC(=O)N[C@@H](CCC(N)=O)C(=O)N[C@@H](CO)C(=O)N[C@@H](CCC(N)=O)C(=O)N[C@@H](CCC(N)=O)C(=O)N[C@H](C(=O)N[C@@H](Cc1ccccc1)C(=O)N[C@]1(C)CCCCCCC=CCCC[C@@](C)(C(=O)N[C@@H](CCC(N)=O)C(=O)N[C@@H](CC(N)=O)C(N)=O)NC(=O)[C@H](CC(C)C)NC(=O)[C@H](CC(C)C)NC(=O)[C@@H](CCCNC(=N)N)NC(=O)[C@H](Cc2c[nH]c3ccccc23)NC(=O)[C@H](CC(C)C)NC(=O)[C@H](CC(N)=O)NC1=O)[C@H](C)O,Potency,[1],inactive
CC(C)(C)c1cc(C=C(C#N)C#N)cc(Br)c1O,"cell viability, % of control (lower = more cytotoxic)",[2],12.6%
same,viability (% of control),[3],11%
same,Potency,[4],inactive
same,Potency,[5],inactive
O=C(N[C@@H](COc1ccc2[nH]c(=O)[nH]c2c1)c1ccccc1)c1cccn(Cc2ccc(F)c(F)c2)c1=O,"cell viability, % of control (lower = more cytotoxic)",[2],46.5%
same,viability (% of control),[3],36.8%
same,Potency,[4],inactive
same,Potency,[5],inactive
same,Potency,[6],23.5 µM (active)
C=C[C@@H]1CN2CCC1C[C@H]2[C@H](O)c1ccnc2ccccc12 (stereo partly drawn),"cell viability, % of control (lower = more cytotoxic)",[2],14.7%
same,viability (% of control),[3],47.1%
same,Potency,[4],inactive
same,Potency,[5],inactive
same,Potency,[6],23.5 µM (active)
C[C@]12CCC(=O)C(O)=C1CC[C@@H]1[C@H]3CCC(=O)[C@@]3(C)CC[C@@H]12,"cell viability, % of control (lower = more cytotoxic)",[2],78%
same,viability (% of control),[3],116%
same,Potency,[4],inactive
same,Potency,[5],inactive
Cc1cc2c(cc1C1(c3ccc(C(=O)O)cn3)CC1)C(C)(C)CCC2(C)C,Potency,[1],inactive
Cc1cnc(Nc2ccc(OCCN3CCCC3)cc2)nc1Nc1cccc(S(=O)(=O)NC(C)(C)C)c1,Potency,[1],inactive
O=C(NCC1CCOCC1)c1cnc(Nc2ccc(Cl)cc2Cl)nc1C(F)(F)F,"cell viability, % of control (lower = more cytotoxic)",[2],7.01%
same,viability (% of control),[3],7.59%
same,Potency,[4],inactive
same,Potency,[5],8.33 µM (active)
NC(=O)c1ccc(I)c([N+](=O)[O-])c1,Potency,[1],inactive
COc1cc2c(cc1OC)[C@@H]1C(=O)c3ccc4c(c3O[C@@H]1CO2)C=CC(C)(C)O4,Potency,[1],4.18 µM (active)
Clc1ccc(-c2nc3sccn3c2C=NOCc2ccc(Cl)c(Cl)c2)cc1,Potency,[1],inactive
CC#C[C@]1(O)CC[C@H]2[C@@H]3CCC4=CC(=O)CCC4=C3[C@H](c3ccc(N(C)C)cc3)C[C@@]21C,Potency,[1],23.5 µM (active)
CC(C)(Sc1ccc(CCN(CCCCC2CCCCC2)C(=O)NC2CCCCC2)cc1)C(=O)O,Potency,[1],inactive
C=C[C@@H]1CN2CCC1C[C@@H]2[C@@H](O)c1ccnc2ccccc12 (stereo partly drawn),"cell viability, % of control (lower = more cytotoxic)",[2],220%
same,viability (% of control),[3],93.3%
same,Potency,[4],inactive
same,Potency,[5],inactive
same,Potency,[6],16.6 µM (active)
CC(C)(C)C(=O)Oc1ccc2c(c1)nc(NC(=O)c1cccc([N+](=O)[O-])c1)n2CCCO,Potency,[1],inactive
O=C(Nc1cc(Cl)cc2c1[nH]c1cnccc12)c1cccnc1,Potency,[1],13.2 µM (active)
CC(=O)N(C)c1cccc(-c2ccnc3c(C(=O)c4cccs4)cnn23)c1,"cell viability, % of control (lower = more cytotoxic)",[2],111%
same,viability (% of control),[3],72.5%
same,Potency,[4],inactive
same,Potency,[5],inactive
COc1cc(Nc2ncc3c(n2)-c2ccc(Cl)cc2C(c2c(F)cccc2OC)=NC3)ccc1C(=O)O,Potency,[1],inactive
O=S(=O)(F)Cc1ccccc1,"cell viability, % of control (lower = more cytotoxic)",[2],76.9%
same,viability (% of control),[3],97.3%
same,Potency,[4],inactive
same,Potency,[5],inactive
same,Potency,[6],0.0418 µM (active)
same,Potency,[7],inactive
CCOP(=O)(OCC)C(C)NC(=O)N(CCCl)N=O (stereo not drawn),"cell viability, % of control (lower = more cytotoxic)",[2],109%
same,viability (% of control),[3],103%
same,Potency,[4],inactive
same,Potency,[5],inactive
same,Potency,[6],inactive
same,Potency,[8],inactive
